# Measurements from PubChem BioAssay AID648 (SRMLSC, 2007).
# The whole screen tested about 86,000 compounds, of which about 920 (1.1%) were called active. Many of the other results were omitted from the sample, so actives are more common in it than they were. Values without a mark were called inactive.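 How the source made its calls: active means viability at or below 30%; inactive means viability above 30%.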
# Assay: endothelial cell growth inhibition – HUVEC, 384-well, primary screen (AID 648);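 further: 100% = median luminescence of DMSO-only cell control wells on each plate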
# Conditions: HUVEC proliferation, CellTiter-Glo luminescence, 72 h; hits give low values; screened at 10 µM (by protocol)
row,Compound,viability
1,O=C(NCC1CCCO1)c1ccc2ccccc2n1 (centres undefined),89.6%
2,CCN(CC)C(=O)CC1(c2ccccc2OC)CCOC(C(C)C)C1 (centres undefined),103%
3,C1=C(CCNc2ncnc3c2cnn3-c2ccccc2)CCCC1,94.9%
4,COC(=O)c1ccccc1Oc1c(F)c(F)nc(N2CCOCC2)c1F,95.4%
5,COc1nc(NC2CCCCC2)nc(N2CCCCCC2)n1,77.8%
6,N#Cc1c(NC(=O)CSc2nc3ccccc3c(=O)n2Cc2ccco2)sc2c1CCCC2,58.5%
7,COc1ccc(-c2nnc(SCC(=O)c3ccco3)n2-c2ccccc2)cc1,92.6%
8,Clc1ccc(COn2c(-c3ccc(Cl)cc3Cl)nc3ncccc32)cc1,86%
9,CCN(CC)CCCNC(=O)CCc1ccccc1,103%
10,Cc1cccc2nc(CSc3nc4[nH]ncc4c(=O)n3-c3cccc(Cl)c3)cc(=O)n12,76.9%
11,CCc1cc(=O)oc2cc(OCC(=O)N3CCCc4ccccc43)ccc12,80.5%
12,Cc1ccc(CN(C(=O)c2sc3ccccc3c2Cl)C2CCS(=O)(=O)C2)cc1 (centres undefined),80.5%
13,O=C(O)CSCC(=O)Nc1cccc(C(F)(F)F)c1,89.5%
14,CCOC(=O)c1sc(NC(=O)CSc2nc(C)cc(C(F)(F)F)n2)c(C#N)c1C,88.5%
15,Cc1ccc(-c2noc(CC(c3ccccc3)c3ccccc3)n2)cc1,135%
16,CCSc1nc(-c2ccc(OC)cc2)cc(-c2ccc(OC)cc2)c1C#N,100%
17,COc1ccccc1-c1nc(C#N)c(N2CCC(C(N)=O)CC2)o1,95.4%
18,CC(C)n1c(C(O)c2ccccc2)nc2ccccc21 (centres undefined),99.3%
19,CC(C)NC(=O)C(=O)NCCN1CCN(S(=O)(=O)c2ccc(Cl)cc2)CC1,114%
20,O=C(Nc1ccc2oc(-c3ccc4ccccc4c3)nc2c1)c1cccs1,22% (active)
21,CCOC(=O)c1cc2c(ccn2C)n1CC(=O)N1CCC(C)CC1,93.4%
22,COc1ccccc1N1CCN(C(=O)CN(Cc2ccc(Cl)cc2)S(C)(=O)=O)CC1,109%
23,COc1ccc(-c2cc(C(F)(F)F)nc(S(C)(=O)=O)n2)cc1OC,13.2% (active)

row,Compound,viability
1,CCC(=O)Nc1sc(C(=O)N2CCCCC2)c(C)c1C#N,98.7%
2,CCC(=O)NC(Nc1nc2ccc(C)cc2s1)(C(=O)OC)C(F)(F)F (centres undefined),101%
3,CC(C)(C)C1CCc2c(sc3nc(SCC(N)=O)nc(N)c23)C1 (centres undefined),48.8%
4,Cc1ccc(O/C=C2\OC(=O)c3ccccc32)cc1,98.2%
5,COc1cccc(-c2nnc(NC(=O)c3ccc(S(=O)(=O)N(CC(C)C)CC(C)C)cc3)o2)c1,23.6% (active)
6,C#CCNc1nc(C(C)C)nc2c1nnn2Cc1ccccc1F,127%
7,CCc1c(O)nc(SCC(=O)Nc2ccccc2)n(C(C)CC)c1=O (centres undefined),96.5%
8,Cc1nnc(SCC(=O)N2CCN(c3ccccc3)CC2)n1-c1ccccc1,93.5%
9,Cc1cccc(NC(=O)N(Cc2cc3cc(C)cc(C)c3[nH]c2=O)CC2COCCO2)c1 (centres undefined),77.6%
10,CC(C)Cc1nc(N2CCOCC2)c(C#N)c2c1CCC2,103%
11,O=C(CO/N=C/c1ccccc1O)NNC(=O)c1ccccc1Cl,97.1%
12,COC(=O)c1c(C)c(C)nc(N)c1C#N,104%
13,O=S(=O)(NCC1OCCc2ccccc21)c1ccccc1 (centres undefined),104%
14,O=C(NCCC1=CCCCC1)C1CCN(Cc2cnn(-c3ccccc3)c2-n2cccc2)CC1,28.4% (active)
15,CCN(CC)CCn1c2ccc(Cl)cc2c2nc(C)sc21,87.5%
16,CCOc1ccc(S(=O)(=O)Nc2ccc(S(=O)(=O)Nc3cc(OC)ccc3OC)cc2)cc1,95.7%
17,Cc1ccc(C2(C(F)(F)F)N=C3Sc4cc(C)cc(C)c4N3C(=O)N2)cc1 (centres undefined),21.8% (active)
18,Cc1nc(Nc2ccc3c(c2)OCCO3)c2nnn(Cc3ccccc3Cl)c2n1,29.5% (active)
19,Cc1ccc(S(=O)(=O)/N=C(\CN2CCOCC2)N2CCOCC2)cc1,89.5%
20,Cc1cc(NC(=O)CCC(=O)N(CC(=O)NCC2CCCO2)c2ccccc2C)no1 (centres undefined),105%
21,Oc1ccc2ccc3cccc[n+]3c2c1,97.5%
22,Cc1cc(=O)oc2cc(OCC3CC(c4ccccc4Cl)=NO3)ccc12 (centres undefined),44.4%
23,CCCCCN1CC(O)=C(c2nc(-c3ccc(Cl)cc3)cs2)C1=N,102%

row,Compound,viability
1,Cc1coc2c(O)cc3c(c12)OC1(N2CCCCC2)C(=O)NCCCC31 (centres undefined),6.44% (active)
2,COc1ccc(N2CCN(Cc3ccc(Br)s3)CC2)cc1,108%
3,CC(=O)Oc1cc2c(C(=O)NCCN3CCOCC3)c(C)oc2c2ccccc12,4.78% (active)
4,OC(CNCC1CCCO1)Cn1c2ccc(Br)cc2c2cc(Br)ccc21 (centres undefined),3.17% (active)
5,O=C(CC(O)(C(F)(F)F)C(F)(F)F)Nc1ccc(Cl)c(Cl)c1,3.08% (active)
6,COc1cc2c(cc1OC)C(C(C)C)=NC(C)(C)C2,90.5%
7,CCOc1ccc(S(=O)(=O)N2CCCCCC2)c2ccccc12,102%
8,Cc1[nH][nH]c(=O)c1N=Nc1ccccc1,109%
9,CCC1(CC)Cc2ccccc2-c2nc3ccccc3c(=O)n21,102%
10,CCOC(=O)c1cnc(SCC(=O)Nc2cccc(OC)c2)nc1N,93.3%
11,O=C(CCN1C(=O)c2ccccc2C1=O)NCCN1CCOCC1,93.8%
12,Cc1cc(Br)ccc1NC(=O)C1CCCO1 (centres undefined),90.3%
13,N#CCSc1nc2c(c(=O)n1Cc1ccccc1)C1(CCCC1)Cc1ccccc1-2,101%
14,COc1cccc(NC(=O)CN(C)S(=O)(=O)c2ccc(C)cc2)c1,97.5%
15,CCCOc1ccc(N2C(=O)CC(N(CCc3ccc(S(N)(=O)=O)cc3)C(C)=O)C2=O)cc1 (centres undefined),98%
16,COc1ccc(-c2nnco2)cc1OC,102%
17,Nc1c(C(=O)NCc2ccccc2)sc2nc3c(cc12)C(=O)CCC3,84.8%
18,CCN1CCN(C(c2cccnc2)c2cc(Cl)c3cccnc3c2O)CC1 (centres undefined),74.6%
19,O=S(=O)(NC1CCCCC1)c1ccc(F)c2ccccc12,81.9%
20,CCNS(=O)(=O)c1ccc(NC(=O)Nc2cccc(C(F)(F)F)c2)cc1,29.7% (active)
21,CCCn1c(=O)c2ccccc2n2c(SCC(=O)/C(C#N)=C(\C)N)nnc12,83.6%
22,c1ccc2c(c1)C(=NC1CCCCC1)NC2=NC1CCCCC1,26.7% (active)
23,COc1ccc(-c2cc3nc(C)c(CCC(=O)NC(C)CCc4ccco4)c(C)n3n2)c(OC)c1 (centres undefined),88.3%

row,Compound,viability
1,Cc1cccc(C)c1N1CCN(S(=O)(=O)N2CCOCC2)CC1,108%
2,CC(C)(C)C(=O)Cn1c(NCCO)nc2ccccc21,95.1%
3,O=C(Nc1cccc(NC(=O)c2ccco2)c1)c1cnccn1,83.6%
4,CCn1c(CNC(=O)c2ccccc2)nnc1SCC(=O)N1CCN(c2ccccc2)CC1,98.7%
5,Cc1ccc(CN2CCN(/N=C/c3ccco3)CC2)c(C)c1,104%
6,COc1ccc(Cl)cc1C(=O)NCC#N,91.6%
7,Cc1ccc(S(=O)(=O)NCCSC(C)(C)C)cc1,103%
8,COc1ccc(-c2n[nH]c(C)c2-c2ccc(OC)c(OC)c2)c(O)c1,48.7%
9,Oc1c(CN2CCN(c3ccc(F)cc3)CC2)cc(Cl)c2cccnc12,5.81% (active)
10,Cc1cc(N2CCN(S(=O)(=O)c3ccc(C)c(C)c3)CC2)c2ccccc2n1,81.6%
11,COc1ccc(NC(=O)/C(Cl)=C(/Cl)S(=O)Cc2ccc(C)cc2)cn1 (centres undefined),1.52% (active)
12,OC(COc1ccc2c(c1)CCC2)CN1CCN(c2cccc(Cl)c2)CC1 (centres undefined),83.9%
13,CC(Nc1nc(N2CCCC2)nc2ccccc12)c1ccccc1 (centres undefined),4.14% (active)
14,COC(=O)c1[nH]c2ccc(Br)cc2c1NC(=O)Oc1ccccc1,86.1%
15,O=C(O)CSc1nccn1-c1cccc(Cl)c1,105%
16,Cc1ccc2oc(=O)c3cnn(CC(=O)N(Cc4ccco4)C4CCCCC4)c3c2c1,84%
17,CCN(CC)C(=O)CSc1ncnc2c1cnn2-c1ccccc1,123%
18,COc1cc(CC(=O)NCc2cccs2)cc(OC)c1OC,98.3%
19,CCN(CC)C(=O)CSc1nnc(-c2cccc(OC)c2)o1,104%
20,COC(=O)c1ccccc1NC(=O)Cc1ccccc1OC,91.1%
21,COc1ccc(CCNC(=O)CN(c2ccccc2)S(C)(=O)=O)cc1OC,94.6%
22,Cc1ccc(C)c(NC2=NCC(=O)N2c2ccc3c(c2)OCCO3)c1,103%
23,CCc1c(-c2ccccc2)nc(N)c(C#N)c1-c1cccs1,102%

row,Compound,viability
1,Cc1nc2nc(COc3ccccc3)[nH]n2c(=O)c1C,88.1%
2,CC(C)c1ccc(-c2noc(C3CCCN(S(C)(=O)=O)C3)n2)cc1 (centres undefined),82.4%
3,COc1ccc([N+](=O)[O-])cc1C1NN=C(c2cccc3ccccc23)S1 (centres undefined),81.9%
4,C/C(=N\NC(=O)c1nc(C)cc(C)n1)c1ccccc1,93.6%
5,Cc1ccccc1N1CCN(CCCOc2ccc3c(C)cc(=O)oc3c2)CC1,25.2% (active)
6,CCOC(=O)c1ccc(N2C(=O)CC(N(C)Cc3ccccc3)C2=O)cc1 (centres undefined),92.5%
7,N/C(=N\OC(=O)Nc1ccc(Cl)c(Cl)c1)c1ncc(C(F)(F)F)cc1Cl,60.3%
8,OC(CN=c1sc2ccccc2n1CC(O)COc1ccccc1)COc1ccccc1 (centres undefined),28.9% (active)
9,Cc1nnc(SC(C)C(=O)Nc2ccc(S(=O)(=O)NC3CCCCC3)cc2)s1 (centres undefined),104%
10,Cc1sc2nc(SCC(N)=O)n(C)c(=O)c2c1C,98.6%
11,O=C(NCCN1CCOCC1)c1c(F)c(F)c(F)c(F)c1F,94.7%
12,CC(=O)c1cccc(NC(=O)Nc2ccc(C)cc2)c1,90%
13,CC(C)CCNc1nc(N2CCCC2)c2c(c1C#N)CCN(C)C2,2.55% (active)
14,CCCC1(C(=O)OCC)NC(c2ccc(N(C)C)cc2)C2C(=O)N(c3ccc4c(c3)OCCO4)C(=O)C21 (centres undefined),104%
15,CC(C)NS(=O)(=O)c1ccc(NC(=O)C2CCCCC2)cc1,106%
16,CCC1(C)Cc2c(sc3nc(SC)nc(N)c23)CO1 (centres undefined),93.2%
17,COc1cc(C(=O)OC(C)C(=O)NCC2CCCCC2)cc(NC(=O)c2ccco2)c1OC (centres undefined),100%
18,O=C(CCN1c2ccccc2Sc2ccccc21)Nc1ccccc1,84.5%
19,CCn1nc(C)c(NC(=O)/C=C/c2ccc(OC)c(COc3ccc(Br)cc3)c2)c1C,10.6% (active)
20,CC(=O)Oc1ccc(C(C)=O)c2c1OCCO2,82.4%
21,Cc1cccc(N2C(=O)c3cccnc3C2=O)c1,95.8%
22,COc1ccccc1/C=C/C1=NC(=C\N(C)C)/C(=O)O1,90.8%
